Experimental data published in ChEMBL document CHEMBL4513216, “Probing the Open Global Health Chemical Diversity Library for Multistage-Active Starting Points for Next-Generation Antimalarials” (ACS Infect Dis, 2020).
Hit rate of the full screen: of about 65,000 compounds, about 2,100 (3.2%) showed an effect of 50% or more. The median lay at about -52%. This excerpt belongs to a sample that is enriched for strong results.

system: Plasmodium falciparum; assay: Screen against P. falciparum Asexual Blood Stage (ABS), at 5uM; assay type: functional, Dd2; conditions: tested at 5 uM

Row | Structure (SMILES) | INHIBITION
1 | N[C@H]1CN(C(=O)c2ccc(Cl)cc2O)C[C@@H]1C1CC1 | 33%
2 | Cc1cc2n(n1)CC(CNC1CCN(Cc3ccccn3)CC1)CN2 (stereo not given) | -50.7%
3 | O=C(c1ccc(Cl)cc1)N1CCn2c(nn(-c3cccc(Cl)c3)c2=O)C1 | -1.25%
4 | COc1c(CNC2CCSc3ccc(F)cc32)c(C)nn1C (stereo not given) | -115%
5 | O=c1[nH][nH]c2cn(-c3ccc(Cl)cc3)c(=O)n12 | -27.8%
6 | Cc1noc(C)c1CN(C)CCC(=O)N1CCc2sccc2C1 | -54.3%
7 | CN1CCc2nc(C3CCN(C(=O)CCC4CCCC4)CC3)ncc2C1 | -37.6%
8 | Cc1nnc(NCc2ccccc2Cl)c(C#N)c1C | 6.46%
9 | COc1ccc(CN2CCC3(CC2)CN(c2ccccn2)CCO3)cc1 | 62.3%
10 | c1cc(CN2Cc3nccn3CC(Cn3cncn3)C2)ccn1 (stereo not given) | -4.38%
11 | Cc1cccc(CN2Cc3ccnn3CC(COCC3CC3)C2)n1 (stereo not given) | -11.3%
12 | Cc1noc(C)c1CN1C[C@@H](N(C)Cc2ccco2)[C@H]2OCCC[C@H]21 | 50.4%
13 | CCc1c(C)nc2cc(C3CCN(Cc4cccc(F)c4)C3)nn2c1O (stereo not given) | 5.05%
14 | CCNC(=O)[C@@H]1C[C@H](N)CN1Cc1ccc(-c2ccccc2C#N)o1 | -5.25%
15 | CC(C)(C)c1cc(CN2C[C@H]3CC[C@@H](C2)N(Cc2ccccn2)C3)n[nH]1 | 47.7%
16 | CN(C)C(CNCc1nc(-c2ccsc2)no1)c1ccsc1 (stereo not given) | 55.4%
17 | CNC(=O)NC(=O)CN1CCCC(Cc2ccccc2OC)C1 (stereo not given) | -87.4%
18 | CN(C)C(=O)CN1C(=O)C[C@@H]2[C@@H]1CCN2Cc1cccc(C#N)c1 | -63%
19 | O=C(NC1CC1)[C@@]12CCO[C@@H]1CCN(Cc1ccc3c(c1)OCO3)C2 | -28.1%
20 | CCOc1ccc(Cl)c(C(=O)NCCC(=O)Nc2ccccn2)n1 | 31.1%
21 | Fc1ccc(CN2CCCC(Cn3cncn3)C2)c2ncccc12 (stereo not given) | -1.08%
22 | CN(Cc1ccco1)[C@@H]1CN(Cc2ccoc2)C[C@@H]2CCCO[C@@H]21 | 60.3%
23 | CN1CCN(C[C@H]2CC[C@@H](Cc3ccc(CN4CCCC4)cc3)O2)CC1 | 36.4%
24 | CCC1CN(Cc2c(O)ccc3oc4c(c23)CCCC4)CCO1 (stereo not given) | 60%
25 | O=C(O)c1cccnc1CN1CCCC1CCc1ccccc1 (stereo not given) | -78%
26 | O=C1N(Cc2cccc(F)c2)CCC12CCCN(c1ncc(F)cn1)C2 (stereo not given) | -95.8%
27 | Cc1nn(CCO)c(C)c1CNC1CCOc2ccccc21 (stereo not given) | -36%
28 | CN1C(Cn2cccn2)C[C@@H]2CN(Cc3cnn(C)c3)CC[C@@H]21 (stereo not given in full) | -48.5%

Row | Structure (SMILES) | INHIBITION
29 | CC(C)C(=O)N1CCC2(CN(CC3CCCC3)C2)C1 | -67.5%
30 | O=C(c1cc(-n2cccn2)ccc1Cl)N1CCCC(N2CCCC2)C1 (stereo not given) | 65.8%
31 | Cc1ccc2[nH]c(CN3CC[C@@H](N4CCN(C)CC4)[C@H](O)C3)c(C)c2c1 | -41.6%
32 | CCC(=O)N(C)C1CCN(Cc2ncc(C)c(OC)c2C)CC1 | -102%
33 | CNC(=O)CN1CCOCC2(CCCN(Cc3ccoc3)C2)C1 (stereo not given) | 33.7%
34 | CCn1nnc2c1C(COCC(=O)N(C)C)CN(Cc1ccoc1)C2 (stereo not given) | -97.7%
35 | Cc1ccc(N2C[C@@H]3CN(C(=O)c4ccccc4)CCO[C@@H]3C2)nn1 | -12.5%
36 | O=C1CC2(CCCNC2)C(=O)N1Cc1ccc(Cl)cc1 (stereo not given) | 51.8%
37 | Cc1nn(C)c(N2CCOCC2)c1CNCc1ccnc(N(C)C)c1 | -24.8%
38 | COc1ccc2c(c1)ncn2C[C@]1(O)CCCN2CCCC[C@@H]21 | -42.3%
39 | CN(C)S(=O)(=O)N1C[C@H]2CC[C@@H](C1)N(CCC(=O)NCc1ccco1)C2 | -109%
40 | CC/C=C(\C)CN1CCC(CNC(=O)c2c[nH]c(=O)c(Cl)c2)C1 (stereo not given) | -7.22%
41 | COc1cccc(CC(=O)N2CCC3(CC2)OCCCC3O)c1OC (stereo not given) | -112%
42 | Cc1nc(C2(O)CCCNCC2)sc1CCOc1ccc(F)c(F)c1 (stereo not given) | 54.5%
43 | Cc1oc(-c2cc(F)cc(F)c2)nc1CN1C[C@@H](C)NC[C@@H]1C | 60.1%
44 | Cc1oc(C)c(C(=O)NCc2ccccc2S(=O)(=O)N(C)C)c1C | -57.1%
45 | COCCN(Cc1sccc1C)C(=O)COc1ccccc1O | -65.9%
46 | CN(Cc1ccco1)C1CCC12CCN(C(=O)N1CCCC1)CC2 (stereo not given) | -76%
47 | CC(C)(C)c1csc(CCNC(=O)[C@H](c2ccccc2)n2cnnn2)n1 | -92.7%
48 | Clc1ccc(C2(NCc3noc(C4CC4)n3)CCCC2)cc1 | 68.5%
49 | COc1ncccc1CNC1CCc2c(ccc(=O)n2C)C1 (stereo not given) | -74.3%
50 | COCc1nn(C)c2c1CN(Cc1cnn(C)c1)CC2 | -6.19%
51 | Cn1cc(C[C@H]2[C@H](O)CCN2Cc2ccc(F)cc2)cn1 | 6.42%
52 | CCNC(=O)C1CCCN(C(=O)Nc2ccc3c(c2)CCCN3C)C1 (stereo not given) | 13.1%
53 | O=C1NCc2ccccc2CC12CCCN(Cc1ccsc1)C2 (stereo not given) | 64.3%
54 | c1ccc(C2CCCN(Cc3cc4n(n3)CCNC4)CC2)cc1 (stereo not given) | 37.2%
55 | COc1ccc(CNc2c(N3CCN(C(C)=O)CC3)c(=O)c2=O)cc1 | -16.8%
